High-throughput results deposited in PubChem by National Center for Advancing Translational Sciences (NCATS).
FBPA Giardia inh – blocks Giardia fructose-bisphosphate aldolase activity; A8B2U2; 290,000 compounds, 0.71% hits; purified Giardia FBPA; Potency, µM (doses to about 59.6 µM), for the others: at the highest dose activity, negative = inhibition, actives largely listed as inhibitors; also: potency is read from the fitted curve at half-maximal effect; % is scaled to controls: 0 for no effect and ±100 for the full control effect; nearly all actives have a fitted effect of over 55% in size
Target sequence (A8B2U2 whole entry, looked up): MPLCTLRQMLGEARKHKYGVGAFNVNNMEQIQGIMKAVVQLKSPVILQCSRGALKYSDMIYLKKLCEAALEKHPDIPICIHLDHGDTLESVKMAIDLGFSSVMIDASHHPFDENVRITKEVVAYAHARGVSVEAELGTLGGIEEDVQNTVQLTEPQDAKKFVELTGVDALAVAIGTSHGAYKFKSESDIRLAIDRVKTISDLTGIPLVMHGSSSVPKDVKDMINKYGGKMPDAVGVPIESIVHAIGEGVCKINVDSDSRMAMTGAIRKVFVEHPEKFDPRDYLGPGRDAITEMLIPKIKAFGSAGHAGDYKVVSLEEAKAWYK
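40 nM FBPA preincubated 10 min at RT with compound (up to 57.5 uM final), then substrate plus GAPDH/TPI/NAD/arsenate coupling and diaphorase/resazurin added. Fluorescence read after 20 min at RT, 525/598 nm.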
LmPK inh – LmPK (Leishmania mexicana) enzyme inhibition. Q27686. purified LmPK, Kinase-Glo ATP luminescence, 1 h. Potency, µM (highest dose often 57.5 µM), inactives show at the highest dose activity change, negative = inhibition, usual class: inhibitors. 290,000 compounds, 0.37% hits. AID 1721; also: potency is read from the fitted curve at half-maximal effect; % is scaled to controls: 0 for no effect and ±100 for the full control effect
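ATP generated from ADP (0.1 mM) and PEP (0.5 mM) by 0.1 nM LmPK over 1 h at room temperature (pH 7.2 imidazole buffer) was detected by coupled luciferase luminescence. Values were normalized to uninhibited and no-enzyme wells.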
RE007 growth inh – less growth of the S. pombe RE007 Vpr strain. AID 651644. S. pombe RE007 Vpr strain, BacTiter-Glo ATP luminescence, 24 h. Potency, µM (highest dose often 92.2 µM), for the others: at the highest dose activity change, negative = less growth, actives largely listed as inhibitors. 360,000 compounds, 0.21% hits; active = well fitted falling curve with a large enough effect; inconclusive = small, poorly fitted or top-dose-only effect; inactive = no such curve, though single readings can be large or run the other way; also: potency is read from the fitted curve at half-maximal effect; % is scaled to controls: 0 for no effect and ±100 for the full control effect; nearly all actives have a fitted effect of over 50% in size
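Fission yeast RE007 carrying one integrated HIV-1 vpr copy, seeded at OD 0.01 in PMG+AL medium with 23 nL pinned compound. Grown 24 h at 30 degrees; viability read by BacTiter-Glo luminescence after 5 min.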
Shiga toxin inh – inhibitors of Shiga toxin in Vero cells | 290,000 compounds, 9.2% hits | inhibition, % at 38.7 µM | Vero cells, Shiga toxin protein synthesis inhibition reporter; in the data active = inhibition mostly above about 28%, no sharp cut-off; inactive = mostly below about 43%; also: 0% is about no effect
Cycloheximide cs – counter-screen for Shiga toxin inhibitors: cycloheximide protein synthesis inhibition; cell reporter, cycloheximide protein synthesis inhibition counterscreen; max response, %; 300,000 compounds, 12% hits; AID 2314; in the data active = max response mostly above about 13%, no sharp cut-off; inactive = mostly below about 14%; also: read at 38.3 µM for the half of the compounds with a filed dose; 0% is about no effect
Tb PYK inh – inhibitors of Trypanosoma brucei pyruvate kinase; Q57TT1; TbPYK enzyme, Kinase-Glo Plus ATP luminescence, 45 min; Potency, µM (series often up to 76.8 µM), for the others: at the top dose activity, negative = inhibition, hits mostly inhibitors; 410,000 compounds, 0.12% hits; AID 624173; also: potency is read from the fitted curve at half-maximal effect; % is scaled to controls: 0 for no effect and ±100 for the full control effect; nearly all actives have a fitted effect of over 50% in size
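Readout: single end-point luminescence (Kinase-Glo Plus, 10 min). Reaction conditions were TbPYK/substrate plus 130 uM ADP, 45 min at RT, pH 7.2 TEA buffer. No-enzyme wells served as controls, and data were normalized before concentration-response fitting.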
* hit, by the source's call; ? = inconclusive; / = not tested or not shown; [ ] = remark or other dose. Many of the other results were omitted from the sample, so hits are more common in it than they were. Unless noted, calls follow the shape of the dose curve; as a rule, active = well fitted curve in the direction sought with a large enough effect; inconclusive = small, poorly fitted or top-dose-only effect, or another doubt; inactive = no such curve, though single readings can be large; an effect the other way counts as inactive or inconclusive.

SMILES | FBPA Giardia inh | LmPK inh | RE007 growth inh | Shiga toxin inh | Cycloheximide cs | Tb PYK inh
Cc1nc(NC(=O)c2ccncc2)sc1C(=O)N(C)C | -28% | 1% | 3% | -12 | 10 | 4%
CSc1nsc(SCC(=O)NCc2ccc(C)cc2)n1 | 3% | -1% | 3% | -5 | -3 | -2%
CCc1ccccc1OCC(=O)NNCC(=O)Nc1cccc(C#N)c1 | / | / | 6% | / | / | 4%
O=C(CNc1ccccc1)N/N=C/c1ccc2c(c1)OCCO2 | 2% | -3% | 0% | 48* | 34* | 4%
COc1cc2c(cc1NC(=O)COC(=O)CNS(=O)(=O)c1ccc(C)cc1)oc1ccccc12 | -7% | -2% | -1% | 83 | 24* | 7%
CCOC(=O)[C@@H]1[C@H]2COc3ccccc3[C@@H]2N2C(=O)N(c3ccc(OC)cc3)C(=O)[C@@]12C | 8% | 0% | -8% | -8 | -3 | 3%
O=C(NCCSCc1c(F)cccc1Cl)c1ccc(CN2CCOCC2)cc1 | -1% | -1% | -13% | 12 | -3 | -2%
O=C(CSc1ccc2c(c1)OCCO2)Nc1ccc(Br)cc1 | -4% | 3% | ? | -32 | -1 | -7%
COc1ccc2c(c1)CC(C(=O)Nc1ccc(Br)c(C)c1)CO2 (configuration not stated) | / | / | / | / | / | 0%
CC(C)(C)c1ccc(C(=O)N2CCCC2)s1 | 2% | -9% | -8% | 51* | 26* | 2%
CC1CCC(=C(C#N)c2nc(-c3cc4ccccc4oc3=O)cs2)CC1 (configuration not stated) | 1% | 3% | -20% | 30* | 23* | 3%
CCOc1ccc(N(CC(=O)NCc2ccc(OC)cc2)S(C)(=O)=O)cc1 | -1% | -15% | 5% | 56* | 34* | 2%
COc1ccc(-n2nc(C(=O)NCC(=O)NCCc3ccc(OC)c(OC)c3)c3ccccc3c2=O)cc1Cl | 11% | 5% | 12% | -10 | -2 | 8%
CN(C)c1ccc(/C=N/NC(=S)NCc2ccccc2)cc1 | -2% | 4% | -16% | -7 | 24* | 1%
Cc1cccc2sc(NC(=O)C3CCN(C(=O)c4ccco4)CC3)nc12 | -16% | 4% | -20% | 40 | 38* | 6%
CCC(C)NS(=O)(=O)c1ccc(S(=O)(=O)N2CCCC3(CCCCC3)C2)cc1 (configuration not stated) | -8% | 1% | 0% | -11 | -2 | -14%
CN(C(=O)c1cccc(S(=O)(=O)N2CCOCC2)c1)c1c(N)n(Cc2ccccc2)c(=O)[nH]c1=O | / | / | -3% | / | / | -1%
CCOC(=O)c1csc(NC(=O)c2ccccc2)n1 | 0% | -1% | 4% | 129* | 49* | 2%
O=C(Nc1ccccn1)C1CCN(S(=O)(=O)c2cccs2)CC1 | -1% | 2% | 1% | -9 | -5 | -4%
Cc1c(C(=O)Nc2ccc(F)c(C(F)(F)F)c2)sc2nc(-c3ccccc3)cn12 | / | / | / | / | / | -2%
COc1cc(CNc2ccc(N3CCCCC3)cc2)ccc1OCC(=O)NC(C)(C)C | -8% | -1% | ? | 40* | 13* | -8%
CCCC[n+]1ccc(-c2nc3ccc([N+](=O)[O-])cc3[nH]2)cc1 | -5% | 1% | ? | 6 | 7 | 3%
CCOCCc1nn2c(=O)cc(COC(=O)c3ccc(NC(=O)C(C)(C)C)cc3)nc2s1 | / | / | / | / | / | 3%
Cc1nc2ccccc2n1CCCOc1ccccc1 | -17% | -4% | -26% | 47* | 21* | -6%
Cc1ccc(-c2csc(N)n2)s1 | -29% | 0% | -21% | 50 | 23* | -6%
SMILES | FBPA Giardia inh | LmPK inh | RE007 growth inh | Shiga toxin inh | Cycloheximide cs | Tb PYK inh
C[C@]12CCC3c4ccc(OCC(=O)O)cc4CCC3C1CCC2=O (some centres not stated) | 7% | 2% | 5% | -9 | -4 | -7%
CCOc1ccc(N2C(=O)CC(N3CCC(O)(c4ccc(Br)cc4)CC3)C2=O)cc1 (configuration not stated) | 0% | 5% | 35µM* | 2 | -4 | 2%
O=C(NCc1nc2ccccc2[nH]1)c1cccs1 | -4% | 3% | -6% | 14 | 23* | 0%
CCOC(=O)CNC(=O)CSc1nc(C(C)C)nc2c1cnn2-c1ccccc1 | / | / | 1% | / | / | -1%
Cc1nn(-c2cccc([N+](=O)[O-])c2)c(N)c1-c1ccccc1 | -6% | 2% | -5% | 73* | 39* | -3%
CCc1ccc2[nH]c3nc(C)cc(C)c3c(=O)c2c1 | -8% | -1% | 1% | -4 | 21* | -4%
CSc1ccccc1OCc1cc(C(=O)N(C)Cc2ccncn2)no1 | / | 0% | -9% | 105* | 49* | 1%
COc1cc(NC(=O)CCc2nnc3ccc(N4CCOCC4)nn23)cc(OC)c1OC | -4% | 1% | -3% | -3 | -2 | 0%
O=C(N/N=C/c1cccnc1)c1ccccc1Br | 2% | 4% | 1% | 47 | 12 | -13%
Cc1ccc(-n2nnnc2SCC(=O)NC(=O)Nc2ccc3c(c2)OCCO3)cc1 | 0% | 1% | 0% | 75* | 23* | -2%
Cc1cccc(NC(=O)c2ccc3c(c2)OCCO3)c1C | 1% | -11% | 9% | 109* | 47* | -3%
CC(C)c1cc(C(=O)N2CCN(C(c3ccccc3)c3ccccc3)CC2)no1 | -3% | -1% | 1% | 32* | 29* | -3%
C#CCCCO/N=C1/C[C@@H](O)[C@@H](O)[C@@H]2[C@@H]3C(=O)N(C4CCCCC4)C(=O)[C@H]3CC[C@H]12 | -1%[12.9 µM] | / | / | / | / | /
Cc1ccc(NC(=O)c2c(C)noc2C)cc1 | 3% | 1% | -10% | -21 | -2 | -7%
CC(C)c1c(O)c(-c2cc3c(c(C(C)C)c2O)CCC2C(C)(C)CCC[C@@]32C)cc2c1CCC1C(C)(C)CCC[C@@]21C (some centres not stated) | 10% | / | / | / | / | /
COCCNC(=O)C1CC(c2ccc([N+](=O)[O-])cc2)=NO1 (configuration not stated) | 4% | -1% | 17% | -4 | -4 | 2%
CCOc1ccc(N(CC)S(=O)(=O)N2CCCC(C(=O)NCc3ccccc3OCC)C2)cc1 (configuration not stated) | / | / | / | / | / | 1%
Cn1c(=N)n(CC(=O)c2ccccc2)c2ccccc21 | -6% | -11% | -22% | 24 | 23* | 2%
O=C1c2ccccc2NC2(CCCCC2)N1c1ccc(O)cc1 | 4% | -9% | 7% | 29 | 14* | -11%
COc1ccc(C(CNC(=O)COc2cccc(C(F)(F)F)c2)N2CCCC2)cc1 (configuration not stated) | / | / | -14% | / | / | 4%
O=C(Oc1ccc(Cl)c2cccnc12)N1CCOCC1 | 5% | -10% | 10% | -9 | -2 | 3%
CCN(C(=O)CSc1nc2ccc([N+](=O)[O-])cc2s1)C1CCS(=O)(=O)C1 (configuration not stated) | -12% | -2% | 0% | -3 | 13* | 2%
CN(C)S(=O)(=O)N1CCC(Oc2cccc(C(=O)NCCC3=CCCCC3)c2)CC1 | 6% | 10% | 1% | 63* | 24* | -5%
Cc1nc(NC(=O)c2oc3ccccc3c2C)sc1C(=O)N(C)C | -11% | -5% | -6% | 52* | 40* | 2%
COc1ccc2sc(N(CCN(C)C)C(=O)c3cc(Cl)sc3Cl)nc2c1 | -8% | 0%[11.5 µM] | -12% | 37 | 18 | 0%
CCCCn1c(SCc2nnc(-c3ccccc3)o2)nc2c1c(=O)n(C)c(=O)n2C | -4% | 0% | -9% | 42 | 24* | -9%
COc1ccc(C=C2NC(=S)NC2=O)cc1 | / | / | -12% | / | / | 5%
